Source: PubChem BioAssay (The Scripps Research Institute Molecular Screening Center)
In the library only some 1.7% were active in any assay of this set; here they are far more common.
GSTO1 inh: blocks human GSTO1 in RBBP9 counter-screen; inhibition, % at 5.96 µM; recombinant GSTO1, activity-based probe fluorescence polarization; 300,000 tested, 1.1% active; AID 1974;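 active = inhibition above the campaign mean inhibition plus 3 SD, cut at about 35% in these data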
ZTA DNA inh: counter-screen for EBNA-1 inhibitors: inhibitors of Epstein-Barr virus ZTA; ZTA-DNA binding, fluorescence polarization; inhibition, % at 11 µM; 320,000 tested, 0.15% active; P03206; in the data active = inhibition above about 33%
EBNA-1 inh: blocks EBNA-1 binding to DNA | EBNA-1 DNA binding, fluorescence polarization | 300,000 tested, 0.34% active | inhibition, % at 14.8 µM; in the data active = inhibition above about 28%
PAD4 inh: PAD4 (human) enzyme inhibition; Q9UM07; recombinant PAD4, RCA probe fluorescence polarization; inhibition, % at 6.36 µM; 330,000 tested, 0.41% active; AID 485272;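 active = percent inhibition above a cutoff equal to the mean of all tested compounds plus 3 SD, cut at about 15% in these data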
Target sequence (Q9UM07 whole entry, looked up): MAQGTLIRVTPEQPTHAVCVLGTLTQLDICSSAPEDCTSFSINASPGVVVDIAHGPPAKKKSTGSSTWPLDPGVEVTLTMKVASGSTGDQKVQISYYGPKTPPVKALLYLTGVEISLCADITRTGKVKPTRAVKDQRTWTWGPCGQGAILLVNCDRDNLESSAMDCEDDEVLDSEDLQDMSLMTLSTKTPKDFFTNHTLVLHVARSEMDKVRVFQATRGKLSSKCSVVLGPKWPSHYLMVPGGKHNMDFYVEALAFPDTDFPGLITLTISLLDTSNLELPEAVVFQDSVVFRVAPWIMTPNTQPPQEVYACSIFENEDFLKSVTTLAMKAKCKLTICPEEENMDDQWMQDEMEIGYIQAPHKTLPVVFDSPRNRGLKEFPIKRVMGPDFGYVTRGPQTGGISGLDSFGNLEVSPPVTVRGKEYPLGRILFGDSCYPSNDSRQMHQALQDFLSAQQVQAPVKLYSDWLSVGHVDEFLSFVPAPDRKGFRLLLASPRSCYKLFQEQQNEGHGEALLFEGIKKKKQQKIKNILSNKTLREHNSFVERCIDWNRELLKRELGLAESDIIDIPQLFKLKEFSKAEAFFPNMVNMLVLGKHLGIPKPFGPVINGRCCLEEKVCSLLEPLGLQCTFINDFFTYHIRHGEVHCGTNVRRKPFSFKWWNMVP
LYPLA2 inh: counter-screen for PME1 inhibitors: inhibitors of human LYPLA2; O95372; 320,000 tested, 0.38% active; inhibition, % at 5.9 µM; recombinant LYPLA2, FP-Rh probe fluorescence polarization;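 active = inhibition above the screen-wide mean plus 3 SD, limit set per campaign, cut at about 26% in these data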
LYPLA1 counter: counter-screen for PME1 inhibitors: inhibitors of human LYPLA1; O75608; recombinant LYPLA1, FP-Rh probe fluorescence polarization; inhibition, % at 5.9 µM; 320,000 tested, 0.16% active; AID 2174;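 active = inhibition above the mean of all tested compounds plus 3 SD, set per campaign, cut at about 14% in these data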;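 also: inhibitors block serine hydrolase probe labeling of LYPLA1 so polarization falls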
GSTO1 confirm: confirmation of human GSTO1 inhibitors. shares compounds with GSTO1 inh. recombinant GSTO1, probe fluorescence polarization. inhibition, % at 5.96 µM. 2,400 tested, 54% active;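 active = inhibition above the primary screen's cutoff, its mean inhibition plus 3 SD, cut at about 35% in these data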;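 also: loss of polarization as inhibitors block binding of rhodamine sulfonate ester activity probe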
Each line names hits and unclear results; the compound was inactive in the other large screens (follow-up assays come after a bar, where shown).

CC1(C)CC(=O)C(C=NCCc2ccc(S(N)(=O)=O)cc2)=C(O)C1	GSTO1 inh 41 | GSTO1 confirm inactive
COC(=O)CCC(=O)OC1(C)C(=O)C=C2C=C(C3CC3)N(CCCCO)C=C2C1=O (stereo not drawn)	GSTO1 inh 46.0 | GSTO1 confirm inactive
CC(=O)Nc1ccc(NC(=O)CN2CCN(c3cccc(C(F)(F)F)c3)CC2)cc1	none
O=C(Cc1ccccc1Cl)NC1(O)C(=O)c2ccccc2C1=O	GSTO1 inh 67 | GSTO1 confirm 67
COc1ccc(NC(=O)COC(=O)CCc2ccc(S(=O)(=O)N3CCOCC3)cc2)cc1Cl	none (no result: GSTO1 inh, ZTA DNA inh, EBNA-1 inh, LYPLA2 inh, LYPLA1 counter)
CCn1c(=O)oc2cc(NC(=O)CCl)ccc21	GSTO1 inh 87.7 | GSTO1 confirm 92.1
Nc1cc(Cl)ccc1N1CCCCC1	none
CCCNc1c(NS(=O)(=O)c2ccc(OC)c(OC)c2)c(=O)oc2ccccc12	none
COc1ccc(CCNC(=O)c2noc(C(C)C)c2[N+](=O)[O-])cc1OC	GSTO1 inh 39 | GSTO1 confirm inactive
Cc1[nH]n(-c2ccccc2)c(=O)c1C(C[N+](=O)[O-])c1ccccc1Cl (stereo not drawn)	GSTO1 inh 43 | GSTO1 confirm inactive
Nc1nnc(CC(=O)N/N=C/c2cc([N+](=O)[O-])cc(Br)c2O)s1	GSTO1 inh 41.0 | GSTO1 confirm 71.0
CCc1ccc(OCC(=O)O/N=C(\N)c2ccncc2)c(Br)c1	none
CCOc1cc(C(C(=O)NCC2CCCO2)N(C(=O)Cn2nnc3ccccc32)c2ccc(NC(C)=O)cc2)ccc1O (stereo not drawn)	none
[O-][n+]1onc2c1CCC(=N/O)/C2=N\Nc1ccccc1	GSTO1 inh 40 | GSTO1 confirm inactive
CCOc1cc(/C=C2\C(=O)N(CCc3ccc(OC)c(OC)c3)C(C)=C2C(=O)OC)ccc1O	GSTO1 inh 43.3 | GSTO1 confirm inactive
COc1ccc(NC(=O)Nc2cccc3c2O[C@H](CN(C)C(=O)NC(C)C)[C@@H](C)CN([C@H](C)CO)C3=O)cc1	none (no result: GSTO1 inh, ZTA DNA inh, EBNA-1 inh, LYPLA2 inh, LYPLA1 counter)
C=CCNC(=O)COc1ccc(Br)cc1Cl	GSTO1 inh 66 | GSTO1 confirm inactive
COCCn1c(COC)nc2ccccc21	none
CC1=CN2C(=N)/C(=C/c3ccco3)C(=O)N=C2S1	none
O=C(NNc1cc(C(F)(F)F)nc2ccccc12)Nc1cccc(Cl)c1	none
Cc1nn(-c2cccc(Cl)c2)c(Cl)c1/C=N/NC(=O)c1cccs1	none
Oc1cccc(C=Nc2cccc3ccccc23)c1O	GSTO1 inh 88 | GSTO1 confirm inactive
CCC(CO)Oc1cc(NCc2ccccc2)c2ncn(C(C)C)c2c1 (stereo not drawn)	none (no result: GSTO1 inh, ZTA DNA inh, EBNA-1 inh, LYPLA2 inh, LYPLA1 counter)
O=C(NCc1ccccc1)c1c(Cl)nc(Cl)c(Cl)c1Cl	GSTO1 inh 41.0 | GSTO1 confirm 57.7
CCN(CC(=O)Nc1c(F)cccc1F)C(=O)Cc1csc(-c2ccccc2)n1	none
COC(=O)c1cccc2c1NC(=O)C2=O	GSTO1 inh 51 | GSTO1 confirm inactive
Cc1csc(Cn2c(CN(C)C)nc3ccccc3c2=O)n1	GSTO1 inh 42.8 | GSTO1 confirm inactive
C=CCc1cc(C)ccc1OCCOCCN1CCN(C)CC1	none
CC1(C)CC(=O)C(C=Nc2ccc(O)cc2)=C(O)C1	GSTO1 inh 38 | GSTO1 confirm inactive
Cc1ccc(-c2noc(CSc3nnnn3C3CCCCC3)n2)cc1	GSTO1 inh 40 | GSTO1 confirm inactive
CCOc1ccc(-c2nc(CN3CCCCC3CCn3cccn3)c(C)o2)cc1 (stereo not drawn)	none
Cc1ccc(CNC(=O)CS(=O)Cc2nc(-c3ccccc3F)oc2C)cc1 (stereo not drawn)	none
CC1O[C@@H](OCC2O[C@@H](Oc3cc(O)c4c(c3)OC(c3ccc(O)cc3)CC4=O)[C@H](O)[C@@H](O)[C@@H]2O)[C@H](O)[C@H](O)[C@H]1O (stereo partly drawn)	none
COc1cc(-c2cc(=O)c3c(O)c(OC)c(OC)c(O)c3o2)ccc1O	GSTO1 inh 41 | GSTO1 confirm inactive
COc1ccccc1N(/N=C1\Sc2ccccc2C1=O)C(C)=O	GSTO1 inh 44.1 | GSTO1 confirm 75.0
Cc1cccc(NC(=O)CSCc2cc(=O)n3nc(C4CC4)sc3n2)c1	none
CC(C)[C@]1(c2ccccc2)ON(c2ccccc2C(F)(F)F)C1=O	none (no result: GSTO1 inh, EBNA-1 inh)
COc1ccc(NC(=O)CSCc2cc(=O)n3nc(C4CC4)sc3n2)cc1	GSTO1 inh 37.5 | GSTO1 confirm inactive
Cc1cc(C(=O)OCC(=O)NC2CCS(=O)(=O)C2)c2ccccc2n1 (stereo not drawn)	none
CCOP(=O)(c1ccccc1)C(O)c1ccc([N+](=O)[O-])cc1 (stereo not drawn)	none
O=C(NCc1ccccc1)c1ccc(N2CCC3(CC2)CC(c2ccc(Cl)cc2)=NO3)c([N+](=O)[O-])c1	none
CCOC(=O)c1c(NC(=O)CN2CCOCC2)sc(C(=O)NC)c1C	none
CC(=O)NN1C(=O)/C(=C\c2ccc(Br)o2)SC1=S	GSTO1 inh 69 | GSTO1 confirm 79
CC(=O)c1ccc(N2CCN(C(=O)COc3ccc(F)cc3)CC2)c(F)c1	none
O=C(NCC(=O)N1CCN(c2ccccc2O)CC1)c1ccc2c(c1)OCO2	none
Cc1ccc(C(=O)Nc2nnc(CC(=O)N/N=C/c3ccc(O)c(O)c3)s2)cc1	GSTO1 inh 38.1 | GSTO1 confirm inactive
CC(CNc1ccccc1O)C(=O)O (stereo not drawn)	GSTO1 inh 45 | GSTO1 confirm inactive
O=C1C=C(O)c2cccc3cccc1c23	none
COc1ccc(C2C(O)C(c3c[nH]c4ccccc34)=NN2C(=O)CCl)cc1 (stereo not drawn)	GSTO1 inh 88 | GSTO1 confirm 93
O=C1c2ccccc2C(=O)C1(O)O	none (no result: GSTO1 inh, EBNA-1 inh)
CCN(c1ccccc1)S(=O)(=O)c1cc(NC(=O)CSc2n[nH]c(=O)[nH]c2=O)ccc1Cl	GSTO1 inh 52.4 | GSTO1 confirm 67.4
CCC(=O)N1CCN(c2nc(CC)nc3sc4c(c23)CCCC4)CC1	none
